Laboratory results: PubChem BioAssay (EPA / NIEHS)
Records with an inconclusive call do not appear. Activity calls are given as the source filed them. How the source made its calls: active means hit-call score of the fitted dose curve at least 0.9, where 1 is the maximum; inconclusive means response in the unintended direction; inactive means score below 0.9.

assay: Tanguay_ZF_120hpf_SNOU_legacy: (Legacy) Oregon State University Tanguay Lab 120 Hour Post-fertilization zebrafish Assay for Snout Malformation (AID 2283637)
Method in brief: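 Binary snout-malformation call at 120 hpf in wild-type 5D embryos, chorion removed by pronase, under static exposure from 6 hpf at 28C (0.64% DMSO). Embryos dying by 24 or 120 hpf excluded.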

Compound	outcome	AC50
CCCCCOC(=O)COc1cc(N2C(=O)C3=C(CCCC3)C2=O)c(F)cc1Cl	inactive	
CCSC(=O)N(CC(C)C)CC(C)C	inactive	
CCC(C)OC(=O)N1CCCCC1CCO (stereo not given)	inactive	
CCCN(CCC)c1c([N+](=O)[O-])cc(C(F)(F)F)c(N)c1[N+](=O)[O-]	inactive	
COC(=O)c1ccccc1C(=O)O	inactive	
O=C(O)C1(C(=O)Nc2ccc(Cl)cc2Cl)CC1	inactive	
CCCCOC(=O)C(C)Oc1ccc(Oc2ccc(C(F)(F)F)cn2)cc1 (stereo not given)	inactive	
CCOC(=O)C(C)Oc1ccc(Oc2cnc3cc(Cl)ccc3n2)cc1 (stereo not given)	inactive	
CC(C)(C)[C@@H](O)[C@@H](Cc1ccc(Cl)cc1)n1cncn1		10.5 µM (active)
COc1c(Cl)ccc(Cl)c1C(=O)O	inactive	
C=CCOC(Cn1ccnc1)c1ccc(Cl)cc1Cl (stereo not given)		4.34 µM (active)
CCCN(CCC)C(=O)SCC	inactive	
CCCCOCCOCCOCc1cc2c(cc1CCC)OCO2		7.01 µM (active)
S=C([S-])NCCNC(=S)[S-].[Mn+2]	inactive	
CCCOC(=O)c1ccc(C(=O)OCCC)nc1	inactive	
CCOC(=O)COc1cc(-n2ncc(C(F)(F)F)c(C)c2=O)c(F)cc1Cl	inactive	
CCOC(=O)NCCOc1ccc(Oc2ccccc2)cc1	inactive	
CCCCOC(=O)[C@@H](C)Oc1ccc(Oc2ccc(C(F)(F)F)cn2)cc1	inactive	
Cc1nn(C)c(Oc2ccccc2)c1C=NOCc1ccc(C(=O)OC(C)(C)C)cc1	inactive	
OB(O)O	inactive	
CCOC(=O)C(C)Oc1ccc(Oc2nc3ccc(Cl)cc3o2)cc1 (stereo not given)	inactive	
COC(=O)CSc1cc(N=c2sc(=O)n3n2CCCC3)c(F)cc1Cl	inactive	
CCNc1nc(N)nc(Cl)n1	inactive	

assay: Tanguay_ZF_120hpf_JAW_legacy: (Legacy) Oregon State University Tanguay Lab 120 Hour Post-fertilization zebrafish Assay for Jaw Malformation (AID 2283638);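 on AC50: active means more embryos with jaw malformation than DMSO controls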
Method in brief: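 Binary jaw-malformation call at 120 hpf by brightfield microscopy. Embryos (Tropical 5D strain, chorion removed at 4 hpf) were dosed statically at 6 hpf, one per well, at 28C with 0.64% DMSO. Embryos that died were not scored.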

Compound	outcome	AC50
CCCCCOC(=O)COc1cc(N2C(=O)C3=C(CCCC3)C2=O)c(F)cc1Cl	inactive	
CCSC(=O)N(CC(C)C)CC(C)C	inactive	
CCC(C)OC(=O)N1CCCCC1CCO (stereo not given)	inactive	
CCCN(CCC)c1c([N+](=O)[O-])cc(C(F)(F)F)c(N)c1[N+](=O)[O-]	inactive	
COC(=O)c1ccccc1C(=O)O	inactive	
O=C(O)C1(C(=O)Nc2ccc(Cl)cc2Cl)CC1	inactive	
CCCCOC(=O)C(C)Oc1ccc(Oc2ccc(C(F)(F)F)cn2)cc1 (stereo not given)	inactive	
CCOC(=O)C(C)Oc1ccc(Oc2cnc3cc(Cl)ccc3n2)cc1 (stereo not given)	inactive	
CCCOC(=O)NCCCN(C)C	inactive	
CC(C)(C)[C@@H](O)[C@@H](Cc1ccc(Cl)cc1)n1cncn1	inactive	
COc1c(Cl)ccc(Cl)c1C(=O)O	inactive	
C=CCOC(Cn1ccnc1)c1ccc(Cl)cc1Cl (stereo not given)		3.98 µM (active)
CCCN(CCC)C(=O)SCC	inactive	
CCCCOCCOCCOCc1cc2c(cc1CCC)OCO2	inactive	
S=C([S-])NCCNC(=S)[S-].[Mn+2]	inactive	
CCCOC(=O)c1ccc(C(=O)OCCC)nc1	inactive	
CCOC(=O)NCCOc1ccc(Oc2ccccc2)cc1	inactive	
Cc1nn(C)c(Oc2ccccc2)c1C=NOCc1ccc(C(=O)OC(C)(C)C)cc1	inactive	
OB(O)O	inactive	
CCOC(=O)C(C)Oc1ccc(Oc2nc3ccc(Cl)cc3o2)cc1 (stereo not given)	inactive	
COC(=O)CSc1cc(N=c2sc(=O)n3n2CCCC3)c(F)cc1Cl	inactive	
CCNc1nc(N)nc(Cl)n1	inactive	
